What all share (assay): DAPPL (digital affinity profiling via proximity ligation, sequencing); 10 mM Tris-HCl pH 7.5, 50 mM NaCl, 1 mM DTT, 4% glycerol, room temperature, 30 min; GST-TFs on glutathione beads, 16-mer random dsDNA library, 0.1% formaldehyde crosslink after washing; high values mean tight binding
One assay deals with T1, FLI1 (Homo sapiens, UniProt Q01543 1-452).
T1 sequence: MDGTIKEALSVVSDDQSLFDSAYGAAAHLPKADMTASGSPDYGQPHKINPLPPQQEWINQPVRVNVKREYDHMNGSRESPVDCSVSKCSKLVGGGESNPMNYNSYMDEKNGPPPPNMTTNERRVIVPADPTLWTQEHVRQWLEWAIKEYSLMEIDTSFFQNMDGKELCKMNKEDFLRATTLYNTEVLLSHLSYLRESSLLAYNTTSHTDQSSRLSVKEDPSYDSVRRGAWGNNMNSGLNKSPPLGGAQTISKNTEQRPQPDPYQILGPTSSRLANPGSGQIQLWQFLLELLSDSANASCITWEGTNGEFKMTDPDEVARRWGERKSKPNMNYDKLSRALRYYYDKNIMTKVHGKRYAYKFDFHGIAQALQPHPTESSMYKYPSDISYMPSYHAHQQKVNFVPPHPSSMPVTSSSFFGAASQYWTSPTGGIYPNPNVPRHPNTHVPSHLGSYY
The note with it: protein: recombinant; tags: N-terminal GST; dsDNA, one strand shown. The method, boiled down: (§1)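 The binding signal reported is, for every hexamer, its read frequency for a factor over its read frequency for the tag-only sample. Reads came from pools of yeast-expressed, GST-fused human transcription factors on glutathione beads, barcoded with DNA and mixed with that sample, which were incubated with 200 nmole of a random double-stranded 16-mer DNA library in Tris/NaCl/DTT/glycerol buffer at room temperature for 30 min. After washing, the pools were crosslinked with 0.1% formaldehyde, proximity-ligated with BsaI/T4 ligase for 1 h at 37 °C, PCR-amplified and sequenced on an Illumina NextSeq500.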

The next assay deals with T2, ELK1 (Homo sapiens, UniProt P19419 1-428).
T2 sequence: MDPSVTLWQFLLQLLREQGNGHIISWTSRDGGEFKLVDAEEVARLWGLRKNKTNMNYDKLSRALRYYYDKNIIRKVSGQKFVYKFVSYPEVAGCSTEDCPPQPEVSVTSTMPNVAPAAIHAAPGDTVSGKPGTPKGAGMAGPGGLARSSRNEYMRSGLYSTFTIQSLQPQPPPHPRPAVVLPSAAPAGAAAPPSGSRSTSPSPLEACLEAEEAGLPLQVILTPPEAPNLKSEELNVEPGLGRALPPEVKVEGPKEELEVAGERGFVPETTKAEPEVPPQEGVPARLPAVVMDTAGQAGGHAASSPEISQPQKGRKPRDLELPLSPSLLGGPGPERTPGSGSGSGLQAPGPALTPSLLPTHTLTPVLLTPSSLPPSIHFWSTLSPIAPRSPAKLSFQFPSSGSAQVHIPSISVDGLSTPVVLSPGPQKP
The note with it: protein: recombinant; tags: N-terminal GST; dsDNA, one strand shown. The essentials: as §1

The target in another assay is T3, GABPA (Homo sapiens, UniProt Q06546 1-454).
T3 sequence: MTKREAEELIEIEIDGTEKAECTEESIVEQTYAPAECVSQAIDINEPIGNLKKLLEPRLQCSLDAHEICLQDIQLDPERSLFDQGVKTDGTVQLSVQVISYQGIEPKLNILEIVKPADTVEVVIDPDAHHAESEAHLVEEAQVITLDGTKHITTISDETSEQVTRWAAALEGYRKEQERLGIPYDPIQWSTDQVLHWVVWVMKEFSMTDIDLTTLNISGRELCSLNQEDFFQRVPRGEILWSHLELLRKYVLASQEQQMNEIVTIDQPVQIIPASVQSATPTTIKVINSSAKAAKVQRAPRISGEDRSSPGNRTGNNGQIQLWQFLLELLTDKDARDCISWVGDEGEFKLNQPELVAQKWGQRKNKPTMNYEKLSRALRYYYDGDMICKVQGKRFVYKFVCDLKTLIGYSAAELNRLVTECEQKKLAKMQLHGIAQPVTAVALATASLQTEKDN
The note with it: protein: recombinant; tags: N-terminal GST; dsDNA, one strand shown. The essentials: as §1

A further assay concerns the target T4, ERG (Homo sapiens, UniProt P11308 1-479).
T4 sequence: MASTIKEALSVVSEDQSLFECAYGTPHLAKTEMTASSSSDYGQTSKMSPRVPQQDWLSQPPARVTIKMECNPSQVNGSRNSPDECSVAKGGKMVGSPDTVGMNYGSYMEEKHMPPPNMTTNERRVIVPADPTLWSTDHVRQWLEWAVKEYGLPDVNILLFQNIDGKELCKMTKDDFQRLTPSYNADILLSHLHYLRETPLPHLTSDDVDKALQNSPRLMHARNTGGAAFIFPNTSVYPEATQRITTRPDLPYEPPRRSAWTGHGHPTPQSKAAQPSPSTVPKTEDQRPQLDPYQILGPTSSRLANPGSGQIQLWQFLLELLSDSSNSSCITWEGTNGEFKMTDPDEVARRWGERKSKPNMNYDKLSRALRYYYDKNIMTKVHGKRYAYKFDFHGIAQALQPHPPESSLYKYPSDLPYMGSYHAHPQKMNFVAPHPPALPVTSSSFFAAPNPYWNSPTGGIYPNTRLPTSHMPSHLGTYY
The note with it: protein: recombinant; tags: N-terminal GST; dsDNA, one strand shown. The essentials: as §1

The next assay concerns the target ELF1 (Homo sapiens, UniProt P32519 1-619). The note with it: protein: recombinant; tags: N-terminal GST; dsDNA, one strand shown. The essentials:
as §1

A further assay deals with T5, EHF (Homo sapiens, UniProt Q9NZC4 1-300).
T5 sequence: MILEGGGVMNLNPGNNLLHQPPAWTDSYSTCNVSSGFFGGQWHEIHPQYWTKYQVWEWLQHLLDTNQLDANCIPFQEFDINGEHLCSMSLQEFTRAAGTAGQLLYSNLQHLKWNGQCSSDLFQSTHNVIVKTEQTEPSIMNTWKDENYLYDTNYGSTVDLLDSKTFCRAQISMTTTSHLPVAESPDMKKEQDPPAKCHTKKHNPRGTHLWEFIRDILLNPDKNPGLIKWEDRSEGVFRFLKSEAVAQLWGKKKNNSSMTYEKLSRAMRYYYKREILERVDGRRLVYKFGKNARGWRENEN
The note with it: protein: recombinant; tags: N-terminal GST; dsDNA, one strand shown. The method, boiled down: as §1

Another assay has as its target SPIB (Homo sapiens, UniProt Q01892 1-262). The note with it: protein: recombinant; tags: N-terminal GST; dsDNA, one strand shown. The method, boiled down: as §1
Another assay concerns the target T6, ELK3 (Homo sapiens, UniProt P41970 1-407).
T6 sequence: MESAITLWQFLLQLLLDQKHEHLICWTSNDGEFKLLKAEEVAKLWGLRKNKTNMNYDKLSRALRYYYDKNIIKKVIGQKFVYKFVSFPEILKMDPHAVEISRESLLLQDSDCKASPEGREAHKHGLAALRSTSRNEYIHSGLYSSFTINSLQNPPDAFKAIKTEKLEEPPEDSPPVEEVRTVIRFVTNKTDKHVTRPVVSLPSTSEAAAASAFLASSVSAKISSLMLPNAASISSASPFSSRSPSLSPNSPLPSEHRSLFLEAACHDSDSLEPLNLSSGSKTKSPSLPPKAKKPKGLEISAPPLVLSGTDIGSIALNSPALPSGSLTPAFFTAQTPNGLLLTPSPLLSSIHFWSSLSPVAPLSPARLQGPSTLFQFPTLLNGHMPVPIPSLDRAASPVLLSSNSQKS
The note with it: protein: recombinant; tags: N-terminal GST; dsDNA, one strand shown. The method, boiled down: as §1

The target of a further assay is ETV5 (Homo sapiens, UniProt P41161 1-510). The note with it: protein: recombinant; tags: N-terminal GST; dsDNA, one strand shown. The essentials: as §1
Chain of ETV5 (P41161 whole entry): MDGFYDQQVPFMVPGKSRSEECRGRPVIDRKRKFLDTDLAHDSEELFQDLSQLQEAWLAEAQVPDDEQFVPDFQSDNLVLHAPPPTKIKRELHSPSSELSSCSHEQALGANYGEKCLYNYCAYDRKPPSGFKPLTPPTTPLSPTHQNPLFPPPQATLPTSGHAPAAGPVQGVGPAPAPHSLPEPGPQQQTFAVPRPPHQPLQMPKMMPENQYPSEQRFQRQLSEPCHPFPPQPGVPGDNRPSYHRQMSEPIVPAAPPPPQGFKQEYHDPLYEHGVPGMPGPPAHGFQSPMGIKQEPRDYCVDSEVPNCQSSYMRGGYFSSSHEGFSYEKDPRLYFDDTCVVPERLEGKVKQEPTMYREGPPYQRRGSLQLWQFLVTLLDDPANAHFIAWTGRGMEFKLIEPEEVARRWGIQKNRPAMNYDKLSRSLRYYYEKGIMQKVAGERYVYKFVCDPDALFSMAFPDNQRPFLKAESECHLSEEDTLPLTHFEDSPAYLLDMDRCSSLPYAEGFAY
The target of another assay is HSF1 (Homo sapiens, UniProt Q00613 1-529). The note with it: protein: recombinant; tags: N-terminal GST; chain copies: 3; dsDNA, one strand shown. The essentials:
as §1

In a further assay the target is T7, SPIC (Homo sapiens, UniProt Q8N5J4 1-248).
T7 sequence: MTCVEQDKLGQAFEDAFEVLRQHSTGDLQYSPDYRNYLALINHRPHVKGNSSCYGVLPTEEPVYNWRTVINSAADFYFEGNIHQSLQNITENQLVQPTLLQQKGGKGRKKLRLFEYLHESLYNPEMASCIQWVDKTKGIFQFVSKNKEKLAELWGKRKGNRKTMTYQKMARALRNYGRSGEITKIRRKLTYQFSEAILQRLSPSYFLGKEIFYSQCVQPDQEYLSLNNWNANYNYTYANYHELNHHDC
The note with it: protein: recombinant; tags: N-terminal GST; dsDNA, one strand shown. The essentials: as §1

The next assay addresses ELF4 (Homo sapiens, UniProt Q99607 1-663). The note with it: protein: recombinant; tags: N-terminal GST; dsDNA, one strand shown. The essentials:
as §1

Another assay concerns the target T8, ELK4 (Homo sapiens, UniProt P28324-2 1-405).
T8 sequence: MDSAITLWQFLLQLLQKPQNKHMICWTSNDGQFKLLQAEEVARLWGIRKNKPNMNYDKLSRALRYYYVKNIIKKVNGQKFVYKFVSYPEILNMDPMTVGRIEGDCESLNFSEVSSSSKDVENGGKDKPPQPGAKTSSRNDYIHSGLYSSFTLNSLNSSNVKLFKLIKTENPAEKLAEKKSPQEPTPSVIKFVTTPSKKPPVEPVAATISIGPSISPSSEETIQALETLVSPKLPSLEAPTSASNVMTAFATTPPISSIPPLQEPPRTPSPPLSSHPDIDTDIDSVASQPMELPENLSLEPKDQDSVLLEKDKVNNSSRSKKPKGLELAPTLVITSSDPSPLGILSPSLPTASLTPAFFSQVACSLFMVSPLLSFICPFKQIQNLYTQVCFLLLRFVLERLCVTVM
The note with it: protein: recombinant; tags: N-terminal GST; dsDNA, one strand shown. The method, boiled down: as §1

For the next assay, the target named is T9, ETV2 (Homo sapiens, UniProt O00321 1-342).
T9 sequence: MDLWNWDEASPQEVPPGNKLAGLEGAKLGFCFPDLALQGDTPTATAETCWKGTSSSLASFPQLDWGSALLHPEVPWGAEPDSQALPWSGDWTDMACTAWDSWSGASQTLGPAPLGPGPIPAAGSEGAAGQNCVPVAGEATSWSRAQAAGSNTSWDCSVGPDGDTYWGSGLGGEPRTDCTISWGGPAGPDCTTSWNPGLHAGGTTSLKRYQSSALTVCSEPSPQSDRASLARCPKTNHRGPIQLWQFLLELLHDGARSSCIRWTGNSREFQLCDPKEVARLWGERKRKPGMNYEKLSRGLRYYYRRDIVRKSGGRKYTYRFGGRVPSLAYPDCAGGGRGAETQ
The note with it: protein: recombinant; tags: N-terminal GST; dsDNA, one strand shown. The essentials:
as §1

The target in the next assay is T10, ELF3 (Homo sapiens, UniProt P78545 1-371).
T10 sequence: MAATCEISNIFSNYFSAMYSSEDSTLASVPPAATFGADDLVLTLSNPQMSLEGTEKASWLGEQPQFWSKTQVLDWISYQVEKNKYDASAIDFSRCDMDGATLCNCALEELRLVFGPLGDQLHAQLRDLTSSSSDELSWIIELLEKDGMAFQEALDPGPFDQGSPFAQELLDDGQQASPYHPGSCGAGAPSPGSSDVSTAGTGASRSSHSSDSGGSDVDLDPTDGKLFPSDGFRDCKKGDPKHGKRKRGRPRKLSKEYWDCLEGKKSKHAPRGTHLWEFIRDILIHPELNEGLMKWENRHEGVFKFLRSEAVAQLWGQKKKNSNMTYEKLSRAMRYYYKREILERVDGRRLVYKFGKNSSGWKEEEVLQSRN
The note with it: protein: recombinant; tags: N-terminal GST; dsDNA, one strand shown. The essentials: as §1

Another assay addresses ETV1 (Homo sapiens, UniProt P50549 1-477). The note with it: protein: recombinant; tags: N-terminal GST; dsDNA, one strand shown. The essentials:
as §1

Chain of ELF4 (Q99607 whole entry): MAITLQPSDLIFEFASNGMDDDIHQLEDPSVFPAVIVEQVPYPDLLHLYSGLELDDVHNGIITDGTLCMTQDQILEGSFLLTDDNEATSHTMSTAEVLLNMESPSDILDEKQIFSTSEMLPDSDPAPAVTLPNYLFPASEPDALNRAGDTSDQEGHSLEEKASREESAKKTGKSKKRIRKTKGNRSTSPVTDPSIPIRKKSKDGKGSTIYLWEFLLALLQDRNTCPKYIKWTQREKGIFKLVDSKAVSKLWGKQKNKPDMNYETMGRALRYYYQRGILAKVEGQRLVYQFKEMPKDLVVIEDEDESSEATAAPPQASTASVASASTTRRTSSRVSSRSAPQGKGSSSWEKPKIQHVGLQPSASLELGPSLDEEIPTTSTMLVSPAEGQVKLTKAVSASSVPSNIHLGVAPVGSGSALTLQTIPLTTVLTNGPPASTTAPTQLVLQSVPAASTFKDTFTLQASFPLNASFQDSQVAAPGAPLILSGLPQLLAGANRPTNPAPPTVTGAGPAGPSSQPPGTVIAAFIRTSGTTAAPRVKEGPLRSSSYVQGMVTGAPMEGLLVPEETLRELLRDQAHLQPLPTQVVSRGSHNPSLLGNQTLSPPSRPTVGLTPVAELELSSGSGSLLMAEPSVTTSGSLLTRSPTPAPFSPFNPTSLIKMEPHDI
Chain of ETV1 (P50549 whole entry): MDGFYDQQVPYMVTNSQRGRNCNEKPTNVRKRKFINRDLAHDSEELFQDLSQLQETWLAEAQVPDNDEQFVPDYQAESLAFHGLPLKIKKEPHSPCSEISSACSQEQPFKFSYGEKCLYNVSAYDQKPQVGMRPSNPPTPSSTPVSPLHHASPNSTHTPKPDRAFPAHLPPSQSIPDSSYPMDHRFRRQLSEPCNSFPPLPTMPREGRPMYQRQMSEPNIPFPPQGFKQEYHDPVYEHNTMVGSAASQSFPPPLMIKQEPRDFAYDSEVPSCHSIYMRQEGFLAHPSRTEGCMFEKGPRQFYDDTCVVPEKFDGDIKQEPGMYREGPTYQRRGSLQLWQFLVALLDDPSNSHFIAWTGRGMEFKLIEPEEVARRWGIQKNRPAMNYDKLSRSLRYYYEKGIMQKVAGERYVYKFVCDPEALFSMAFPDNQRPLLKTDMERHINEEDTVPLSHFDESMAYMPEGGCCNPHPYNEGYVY
Chain of SPIB (Q01892 whole entry): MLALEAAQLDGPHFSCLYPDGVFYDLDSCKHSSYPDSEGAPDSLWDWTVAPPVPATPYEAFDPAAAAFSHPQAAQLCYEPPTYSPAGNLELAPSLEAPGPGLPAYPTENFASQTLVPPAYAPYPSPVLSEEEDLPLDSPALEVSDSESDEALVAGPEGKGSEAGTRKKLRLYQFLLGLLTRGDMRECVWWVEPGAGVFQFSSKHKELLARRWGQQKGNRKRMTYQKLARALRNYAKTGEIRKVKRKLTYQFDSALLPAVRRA
Chain of HSF1 (Q00613 whole entry): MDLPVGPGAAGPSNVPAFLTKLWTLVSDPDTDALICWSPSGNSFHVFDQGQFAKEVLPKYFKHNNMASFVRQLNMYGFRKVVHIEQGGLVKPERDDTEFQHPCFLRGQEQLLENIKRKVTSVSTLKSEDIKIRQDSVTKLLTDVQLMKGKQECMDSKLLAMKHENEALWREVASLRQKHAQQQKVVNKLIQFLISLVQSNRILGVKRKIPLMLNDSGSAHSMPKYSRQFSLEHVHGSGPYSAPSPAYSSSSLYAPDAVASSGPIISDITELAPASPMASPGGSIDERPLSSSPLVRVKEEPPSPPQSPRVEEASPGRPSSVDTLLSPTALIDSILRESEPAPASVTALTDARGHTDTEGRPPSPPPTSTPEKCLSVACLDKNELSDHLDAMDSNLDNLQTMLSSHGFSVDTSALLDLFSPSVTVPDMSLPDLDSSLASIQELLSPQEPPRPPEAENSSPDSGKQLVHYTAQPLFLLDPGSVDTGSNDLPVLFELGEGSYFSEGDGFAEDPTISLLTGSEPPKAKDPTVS
Chain of ELF1 (P32519 whole entry): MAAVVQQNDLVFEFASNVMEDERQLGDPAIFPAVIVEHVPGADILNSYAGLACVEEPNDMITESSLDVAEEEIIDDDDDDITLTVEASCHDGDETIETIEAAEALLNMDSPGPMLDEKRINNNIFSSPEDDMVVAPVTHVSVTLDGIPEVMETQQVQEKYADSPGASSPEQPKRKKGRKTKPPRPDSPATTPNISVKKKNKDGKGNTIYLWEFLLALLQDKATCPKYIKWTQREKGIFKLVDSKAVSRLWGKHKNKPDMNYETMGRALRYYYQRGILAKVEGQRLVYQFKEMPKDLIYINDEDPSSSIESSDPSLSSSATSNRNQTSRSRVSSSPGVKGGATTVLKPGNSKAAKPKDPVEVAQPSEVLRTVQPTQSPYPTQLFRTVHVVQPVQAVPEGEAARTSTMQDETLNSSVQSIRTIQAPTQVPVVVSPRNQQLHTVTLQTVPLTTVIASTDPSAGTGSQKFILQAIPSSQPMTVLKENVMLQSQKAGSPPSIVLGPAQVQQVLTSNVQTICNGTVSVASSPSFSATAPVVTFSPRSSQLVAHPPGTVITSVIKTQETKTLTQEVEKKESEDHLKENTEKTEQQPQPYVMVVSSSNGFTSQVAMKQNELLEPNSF

For the sequence TCGACG, the binding signal with FLI1 is 1.23 fold enrichment (6-mer frequency, TF over GST control); with ELK1, 1.14 fold enrichment (6-mer frequency, TF over GST control); in the assay with GABPA, 1.06 fold enrichment (6-mer frequency, TF over GST control); with ERG, 1.04 fold enrichment (6-mer frequency, TF over GST control); in the assay with ELF1 it was 1.1 fold enrichment (6-mer frequency, TF over GST control); in the assay with EHF, 1.21 fold enrichment (6-mer frequency, TF over GST control). Besides, the binding signal with SPIB is 1.05 fold enrichment (6-mer frequency, TF over GST control); with ELK3 it was 1.02 fold enrichment (6-mer frequency, TF over GST control); with ETV5 it was 1.17 fold enrichment (6-mer frequency, TF over GST control); with HSF1 it was 1.15 fold enrichment (6-mer frequency, TF over GST control); with SPIC, 1.07 fold enrichment (6-mer frequency, TF over GST control); in the assay with ELF4, 1.08 fold enrichment (6-mer frequency, TF over GST control). For the same sequence, the binding signal in the assay with ELK4 was 1.08 fold enrichment (6-mer frequency, TF over GST control); with ETV2, 1.18 fold enrichment (6-mer frequency, TF over GST control); with ELF3, 1.06 fold enrichment (6-mer frequency, TF over GST control); in the assay with ETV1, 1.05 fold enrichment (6-mer frequency, TF over GST control).

(Values after PMC7862700, “An all-to-all approach to the identification of sequence-specific readers for epigenetic DNA modifications on cytosine”.)
